The text below walks through data of PubChem BioAssay (NCI).

Test systems include DU-145 prostate; K-562 leukemia; MALME-3M melanoma; MDA-MB-231 breast; RXF 393 renal; SF-268 CNS; SF-295 CNS; SF-539 CNS; UACC-257 melanoma; M14 melanoma.
Holding throughout (test): NCI-60 one-dose screen, 48 h (100 = growth as untreated, 0 = no growth, -100 = all killed)
What all share (details): 10 µM unless noted

The structures appear in SMILES notation. About 83,000 compounds went through this panel and 20% of them were active in at least one assay; those are over-represented in the sample as a whole.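 Single-dose data. Exposure time 48 hours. Values below 10 considered active.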 Unmarked numbers belong to inactive results. The source made the active and inactive calls.

As for `COc1ccc([C@H]2[C@H](O)C(=O)N2c2cc(OC)c(OC)c(OC)c2)cc1F`, the growth was 14.6% in the assay with DU-145 prostate; 8.75% (active) in the assay on K-562 leukemia; 65.9% with MALME-3M melanoma; 24.5% with MDA-MB-231 breast; 27% in the assay on RXF 393 renal; 37.4% in the assay with SF-268 CNS. Moreover, the growth is 8.48% (active) with SF-295 CNS, -5.31% (active) in the assay with SF-539 CNS, 57.7% in the assay on UACC-257 melanoma and 2.83% (active) in the assay on M14 melanoma.

With `CCOC(=O)c1c(Nc2ccccc2)nn2c(-c3ccc(Cl)cc3)ccnc12`, the growth was 79.5% in the assay on DU-145 prostate; 81.1% with K-562 leukemia; 84% with MALME-3M melanoma; 75.4% in the assay with MDA-MB-231 breast; -10.6% (active) with RXF 393 renal; 77% in the assay on SF-268 CNS. Further, the growth is 77.5% with SF-295 CNS, 71.7% in the assay on SF-539 CNS, 104% in the assay with UACC-257 melanoma and 96.5% with M14 melanoma.

Take `O=S(=O)(Nc1ccc(I)cc1Cl)c1ccc(-c2cnc(C3CC3)o2)cc1`: the growth is 50.2% in the assay on DU-145 prostate; 19.8% in the assay with K-562 leukemia; 47.3% with MALME-3M melanoma; 57.5% with MDA-MB-231 breast; -4.05% (active) with RXF 393 renal; 58.9% with SF-268 CNS. The growth was 2.33% (active) in the assay with SF-295 CNS, 21.4% in the assay on SF-539 CNS, 58.5% in the assay with UACC-257 melanoma and 29.6% in the assay with M14 melanoma.

For the compound `CCCCCCCn1cc2c(NCCc3ccccc3)ncnc2n1`, the growth in the assay on DU-145 prostate was 102%; with K-562 leukemia, 88.6%; in the assay with MALME-3M melanoma it was 94.4%; with MDA-MB-231 breast, 94%; with RXF 393 renal, 104%; in the assay on SF-268 CNS it was 99.3%. Moreover, the growth in the assay on SF-295 CNS is 90%; in the assay with SF-539 CNS, 95.9%; with UACC-257 melanoma it was 102%; with M14 melanoma, 100%.

`Cc1noc(C)c1CSc1nc2ccccc2n1-c1ccccc1`: the growth in the assay with DU-145 prostate was 86.4%; with K-562 leukemia, 88.6%; in the assay with MALME-3M melanoma, 118%; in the assay on MDA-MB-231 breast, 81.5%; with RXF 393 renal, 60.4%; with SF-268 CNS, 85.7%. Besides, the growth was 98.1% in the assay with SF-295 CNS, 95.3% with SF-539 CNS, 110% in the assay with UACC-257 melanoma and 104% in the assay on M14 melanoma.

Consider `COc1ccc(/C=C/C(=O)c2cc(S(N)(=O)=O)c(OC)cc2OC)cc1`, for which the growth in the assay on DU-145 prostate was 17.3%; in the assay with K-562 leukemia, 26.1%; with MALME-3M melanoma, 98%; in the assay with MDA-MB-231 breast, 64.6%; in the assay with RXF 393 renal, 40.1%; with SF-268 CNS, 80.7%. The growth is 93.2% with SF-295 CNS, 76.4% in the assay with SF-539 CNS, 87.9% in the assay on UACC-257 melanoma and 84.3% with M14 melanoma.

For the compound `CN1CCN(Cc2ccc(NC(=O)c3cncc(C#Cc4cnc5ccc(N6CCN(C)CC6)nn45)c3)cc2C(F)(F)F)CC1`, the growth is -94.2% (active) with DU-145 prostate; -59% (active) in the assay on K-562 leukemia; 68.3% in the assay with MALME-3M melanoma; -66.7% (active) in the assay with MDA-MB-231 breast; -89.9% (active) with RXF 393 renal; -50.7% (active) in the assay with SF-268 CNS. The growth in the assay on SF-295 CNS is -78.4% (active); in the assay on SF-539 CNS, -98% (active); in the assay on UACC-257 melanoma it was 101%; in the assay with M14 melanoma, -45.8% (active).

For the compound `Nc1ncc(-c2ccc3ncnc(N4CCc5cc(F)c(Cl)cc54)c3c2)cn1`, the growth in the assay on DU-145 prostate was 10.8%; with K-562 leukemia, 34.6%; with MALME-3M melanoma, 33.6%; in the assay with MDA-MB-231 breast, 0.108% (active); with RXF 393 renal, -47.5% (active); in the assay on SF-268 CNS it was 16.9%. Moreover, the growth in the assay on SF-295 CNS is 13.2%; with SF-539 CNS, 8.74% (active); in the assay with UACC-257 melanoma, 50.6%; in the assay on M14 melanoma it was 33.8%.

Consider `Cc1cc(S(=O)(=O)N(C)C)cc(NCC(=O)NC(=O)NCC(C)C)c1C`, for which the growth in the assay with DU-145 prostate was 85.1%; in the assay on K-562 leukemia, 97.1%; with MALME-3M melanoma, 106%; with MDA-MB-231 breast it was 85.6%; with RXF 393 renal, 64.8%; in the assay on SF-268 CNS, 81.5%. Moreover, the growth is 100% with SF-295 CNS, 97.1% with SF-539 CNS, 103% in the assay with UACC-257 melanoma and 100% with M14 melanoma.

Consider `Cc1cc2ncc(-c3cc4ccccc4c(N4CCN(C)CC4)n3)nc2cc1C`, for which the growth in the assay on DU-145 prostate is 33.6%; in the assay with K-562 leukemia it was -50.7% (active); in the assay on MALME-3M melanoma, -69.1% (active); in the assay on MDA-MB-231 breast, 18.6%; in the assay on RXF 393 renal, -71.8% (active); with SF-268 CNS, 62.7%. For the same compound, the growth in the assay with SF-295 CNS was 10.2%; in the assay with SF-539 CNS it was -2.53% (active); in the assay with UACC-257 melanoma, 99.1%; in the assay with M14 melanoma it was -85.7% (active).

Consider `COc1ccc2[nH]cc(-c3csc4nc(-c5ccccc5)cn34)c2c1`, for which the growth with DU-145 prostate is 18.4%; in the assay on K-562 leukemia, 11.2%; in the assay on MALME-3M melanoma, 54.2%; with MDA-MB-231 breast, 20.8%; with RXF 393 renal, -15.7% (active); in the assay on SF-268 CNS, 41.1%. Besides, the growth in the assay with SF-295 CNS is -2.19% (active); with SF-539 CNS, -6.33% (active); in the assay with UACC-257 melanoma it was 60.4%; in the assay with M14 melanoma, 11.6%.

Take `CC1(C)[C@@H](O)CC[C@]2(C)[C@H]3CC[C@@H]4[C@H]5[C@H](C(=O)/C=C\c6ccccn6)CC[C@]5(O)CC[C@@]4(C)[C@]3(C)CC[C@@H]12`: the growth was 33.4% in the assay on DU-145 prostate; 7.45% (active) with K-562 leukemia; 56.4% in the assay on MALME-3M melanoma; 33.5% in the assay on MDA-MB-231 breast; -16.2% (active) in the assay on RXF 393 renal; 56.5% in the assay on SF-268 CNS. Moreover, the growth with SF-295 CNS was 73.6%; with SF-539 CNS it was 25.7%; in the assay on UACC-257 melanoma, 61.9%; in the assay with M14 melanoma, 52.9%.

On to `CCNC(=O)Oc1ccc(/C(=C(/C)c2ccccc2)c2ccc(OCCN3CCCCCC3)cc2)cc1`, for which the growth in the assay with DU-145 prostate was 38.7%; in the assay with K-562 leukemia, 2.41% (active); in the assay on MALME-3M melanoma, -70.8% (active); with MDA-MB-231 breast, 6.37% (active); in the assay with RXF 393 renal it was -7.37% (active); in the assay with SF-268 CNS it was 31.8%. Also, the growth in the assay on SF-295 CNS was -1.08% (active); in the assay with SF-539 CNS it was -74.5% (active); in the assay with UACC-257 melanoma it was -48.9% (active); with M14 melanoma, -80.3% (active).
